The values that follow come from PubChem BioAssay (NCI).

About 79,000 compounds went through this panel and 15% of them were active in at least one assay; those are over-represented in the sample as a whole. A number with no mark means an inactive call. Activity calls are given as the source filed them. No stated cut-off is given here; in the data, active means growth inhibition above about 70%; inactive means the rest.

Experiment [1] in a line: NCI Yeast Anticancer Drug Screen. Data for the rad50 strain (AID 155).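 Further: 0% = growth of vehicle-only cultures of the same strain.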 As to conditions: S. cerevisiae rad50 strain growth inhibition; at 50.0 µM; hits give high values. In a few lines:
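Compounds were tested on a yeast strain with an engineered DNA damage repair alteration; the reported value is growth inhibition normalised to vehicle treatment.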

Experiment [2] in a line: NCI Yeast Anticancer Drug Screen. Data for the mec2-1 strain (AID 157). The settings on record: S. cerevisiae mec2-1 strain, at 50.0 µM, hits give high values. In a few lines: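 mec2-1 yeast strain, carrying an alteration in DNA damage repair or cell cycle control, was exposed to compounds; growth inhibition was measured relative to vehicle-treated controls.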
The nature of experiment [3]: NCI Yeast Anticancer Drug Screen. Data for the sgs1 mgt1 strain (AID 161).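 Further: 0% = growth of cultures given vehicle only.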 As to conditions: S. cerevisiae sgs1 mgt1 strain, at 50.0 µM, hits give high values. In a few lines:
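This yeast growth screen uses a strain with defined DNA-repair lesions; compound-treated growth is compared with vehicle-treated growth.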

Experiment [4] is described as follows: NCI Yeast Anticancer Drug Screen. Data for the cln2 rad14 strain (AID 165).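 Further: 0% = growth equal to vehicle treated cultures.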 The settings on record: S. cerevisiae cln2 rad14 strain, at 50.0 µM, hits give high values. The method, boiled down:
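Yeast carrying cln2 and rad14 alterations (cell cycle control and DNA damage repair) were exposed to compounds. Growth inhibition was measured against vehicle-treated controls.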

Experiment [5] is described as follows: NCI Yeast Anticancer Drug Screen. Data for the bub3 strain (AID 167). The settings on record: S. cerevisiae bub3 mutant strain, at 50.0 µM, hits give high values. The method, boiled down:
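Growth of a checkpoint-deficient yeast mutant is measured after compound exposure. Values represent inhibition relative to vehicle.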

Experiment [6] can be described thus: NCI Yeast Anticancer Drug Screen. Data for the mlh1 rad18 strain (AID 175). As to conditions: S. cerevisiae mlh1 rad18 strain growth inhibition; at 50.0 µM; hits give high values. The method, boiled down:
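Growth inhibition of the yeast strain was measured after compound exposure and expressed relative to vehicle-treated controls. The strain carries defined defects in DNA damage repair.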

For the molecule `Cc1cccc(NC(=O)/C(=N\NC(C)(C)C)C2NC(=S)NC2=O)c1C` (stereo unspecified), the growth inhibition in experiment [1] was -2.25%; in experiment [2], -29.8%; in experiment [3], -38.5%; in experiment [4] it was -6.6%; in experiment [5], -16.4%; in experiment [6], -39.1%.

Turning to `CCOC(=O)c1cn(CC)c2cc(-n3cccc3)c(F)cc2c1=O`, the growth inhibition is 46.6% in experiment [1]; 27.6% in experiment [2]; 48.1% in experiment [3]; 39.5% in experiment [4]; 27% in experiment [5]; 49.9% in experiment [6].

Consider `O=c1[nH]c(CCCc2ccccc2)c(Br)c(=O)[nH]1`, for which the growth inhibition was -1.5% in experiment [1]; -7.65% in experiment [2]; 3.35% in experiment [3]; -4.35% in experiment [4]; 15.1% in experiment [5]; 24.4% in experiment [6].

For `O=C(c1ccccc1)C1C(c2ccccc2)C=CC(c2ccccc2)C1C(=O)c1ccccc1` (stereo unspecified), the growth inhibition in experiment [1] was -18.4%; in experiment [2] it was -11.3%; in experiment [3] it was -9%; in experiment [4], -4.55%; in experiment [5], 3.2%; in experiment [6], -22.6%.

For the molecule `Cc1c(F)c(N)c2c(=O)cc(-c3ccc(N)c(F)c3)oc2c1F`, the growth inhibition is 32.8% in experiment [1]; 16.1% in experiment [2]; 30.1% in experiment [3]; 21.3% in experiment [4]; 22.9% in experiment [5]; 1.2% in experiment [6].

Consider `CCCCCCC1OCC(C)([N+](=O)[O-])CO1` (stereo unspecified), for which the growth inhibition in experiment [1] was 13.9%; in experiment [2], -8.8%; in experiment [3], -1.1%; in experiment [4], -28.8%; in experiment [5] it was -12.6%; in experiment [6], 5.65%.

With `CC(=O)C1C(=O)C(=O)N(c2ccccc2C(C)C)C1=O` (stereo unspecified), the growth inhibition in experiment [1] was 19%; in experiment [2], 6.55%; in experiment [3], 11.9%; in experiment [4], 21.4%; in experiment [5], 11.9%; in experiment [6], 29.5%.

As for `O=C(c1cccc(C(=O)N2CCCC2)n1)N1CCCC1`, the growth inhibition in experiment [1] was -11.4%; in experiment [2] it was -13.2%; in experiment [3] it was -1.7%; in experiment [4], -25.6%; in experiment [5] it was -15.5%; in experiment [6], -18.8%.

As to `Cc1cc(Cl)ccc1NC(=O)/C(Cc1nc2ccc(C(=O)c3ccccc3)cc2[nH]c1=O)=N/NC(=O)c1ccncc1`, the growth inhibition in experiment [1] is 21.9%; in experiment [2], 17.1%; in experiment [3] it was 1.45%; in experiment [4] it was -33.7%; in experiment [5], 4.7%; in experiment [6] it was 16.1%.

For the molecule `CCCCCC/C(CC(=O)CCC(=O)NCCc1ccccc1)=N\Nc1ccc([N+](=O)[O-])cc1[N+](=O)[O-]`, the growth inhibition in experiment [1] was -0.2%; in experiment [2] it was 14.9%; in experiment [3], -35.5%; in experiment [4], 34.2%; in experiment [5] it was 11.9%; in experiment [6], -1.7%.

As to `C/C=C(/C)C(=O)O[C@H]1C[C@@H]2[C@@H](O)c3occ(C)c3C[C@]2(C)[C@@H](C)C1`, the growth inhibition in experiment [1] is 91% (active); in experiment [2], 92.4% (active); in experiment [3], 91.6% (active); in experiment [4] it was 90% (active); in experiment [5], 90.8% (active); in experiment [6], 90.2% (active).

On to `O=C(Nc1c[nH]c(=O)[nH]c1=O)Oc1ccccc1`, for which the growth inhibition is -5.65% in experiment [1]; -6.7% in experiment [2]; -4.8% in experiment [3]; -1% in experiment [4]; -50% in experiment [5]; 5.05% in experiment [6].

With `CCC(CC)C(=O)OCCCC1CCCO1` (stereo unspecified), the growth inhibition in experiment [1] is 12.9%; in experiment [2], 2.9%; in experiment [3], 7.9%; in experiment [4], -3.25%; in experiment [5] it was -3.95%; in experiment [6], 0.6%.

Turning to `O=S(c1ccccc1)[C@H]1CC2C3CC4C2C4C31` (stereo partly specified), the growth inhibition in experiment [1] is 2.3%; in experiment [2] it was 4.7%; in experiment [3], -1.7%; in experiment [4], 4.45%; in experiment [5], 19.9%; in experiment [6], 17.9%.

For `COC(=O)c1ccccc1C1CN=NC12Cc1c(C)ccc(C)c1C2=O` (stereo unspecified), the growth inhibition in experiment [1] was 9.5%; in experiment [2] it was 7%; in experiment [3], 16.9%; in experiment [4], 14.2%; in experiment [5], 3.55%; in experiment [6] it was 29.9%.

`C=C1C(=O)O[C@@H]2C[C@]3(C)[C@@H](C[C@H]12)[C@](C)(O)CC[C@@H]3O`: the growth inhibition was 5.65% in experiment [1]; -10.1% in experiment [2]; 1.5% in experiment [3]; -37.5% in experiment [4]; 7.5% in experiment [5]; 0.3% in experiment [6].

Regarding `CCOC(=O)C1=CN(C)C=C(Br)C1C#N` (stereo unspecified), the growth inhibition in experiment [1] was -2.2%; in experiment [2], 10.1%; in experiment [3], 4.55%; in experiment [4], 6.45%; in experiment [5] it was 8.1%; in experiment [6] it was -4.75%.

As to `N/N=C1/C(=O)N(c2ccc(S(N)(=O)=O)cc2)C(=O)C1C(=O)Nc1ccc(S(N)(=O)=O)cc1` (stereo unspecified), the growth inhibition was -4% in experiment [1]; 15.6% in experiment [2]; -0.9% in experiment [3]; 30.6% in experiment [4]; 0.25% in experiment [5]; 12.1% in experiment [6].

For the molecule `COc1cc(C=Nc2ccc(C)c(Cl)c2)ccc1OC(=O)c1ccccc1`, the growth inhibition in experiment [1] was -22.2%; in experiment [2], -9.05%; in experiment [3], -8.3%; in experiment [4] it was -12.8%; in experiment [5] it was 3.5%; in experiment [6], -0.3%.

On to `O=C(O)c1c(Br)c(Br)c(Br)c(Br)c1C(=O)Nc1cccc2c(O)cccc12`, for which the growth inhibition was 42.4% in experiment [1]; 24.9% in experiment [2]; 25.2% in experiment [3]; 14.4% in experiment [4]; 24.3% in experiment [5]; 44.9% in experiment [6].

For `NCCCCCCCCCCC(=O)O`, the growth inhibition was -7.25% in experiment [1]; -7.6% in experiment [2]; -10.7% in experiment [3]; -11.2% in experiment [4]; -5.9% in experiment [5]; -2.8% in experiment [6].
